Screening data (PubChem)
Shown are actives, neighbours in structure and some others; about 2.5% of the full set was active somewhere.
Myc binder = binders of human c-Myc | calls only | actives 1.5% (n = 17,000) | AID 624141 | small molecule microarray, His-c-Myc binding, anti-His fluorescence;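 active means spot fluorescence over background with P-value below 7% in all four replicate spots, showing protein binding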;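 further: score is binary with 100 for all four spots passing and 0 otherwise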
mut p53 SMM = binds human mutant p53 on microarray | small molecule microarray binding, anti-GST fluorescence | calls only | actives 0.4% (n = 17,000) | AID 624136;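 active means compounds whose four printed spots each glow above background more than chance allows, each with a p-value under 7%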
NFkB binder = binds human NF-kappa-B p105 on microarray; P19838; Small molecule microarray, anti-His fluorescence binding; calls only; actives 1.3% (n = 17,000); AID 624139;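 active means spot fluorescence over background significantly raised, with a chance value under 7% in all four replicate spots of the compound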;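 further: probe protein is his-tagged human p50 processed subunit at 1 µg/ml; raw spot fluorescence signals with no normalization applied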
Target sequence (P19838 1-433 limits assumed): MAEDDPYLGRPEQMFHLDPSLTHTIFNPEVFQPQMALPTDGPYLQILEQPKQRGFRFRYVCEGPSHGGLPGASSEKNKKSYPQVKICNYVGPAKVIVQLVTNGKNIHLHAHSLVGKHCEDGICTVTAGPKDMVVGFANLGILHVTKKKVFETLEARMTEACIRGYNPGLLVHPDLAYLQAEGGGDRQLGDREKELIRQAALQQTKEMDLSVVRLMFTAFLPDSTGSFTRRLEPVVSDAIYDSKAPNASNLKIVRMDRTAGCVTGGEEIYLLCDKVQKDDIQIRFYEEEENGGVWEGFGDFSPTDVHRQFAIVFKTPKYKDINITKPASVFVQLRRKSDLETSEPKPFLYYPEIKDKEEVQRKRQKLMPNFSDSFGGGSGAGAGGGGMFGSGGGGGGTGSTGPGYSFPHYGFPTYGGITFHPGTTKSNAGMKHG
STAT3 SMM = binders of human STAT3; P40763; Small molecule microarray, His-STAT3 binding, anti-His fluorescence; calls only; actives 0.2% (n = 17,000); AID 624138;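 active means compounds whose four printed spots each show fluorescence over background unusually high for their array block, chance value under 7%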
Numbers without * were called inactive; i = inactive; + = active, no number.

SMILES	Myc binder	mut p53 SMM	NFkB binder	STAT3 SMM
O=C(NCc1c(OC(=O)c2ccccc2[N+](=O)[O-])ccc2ccccc12)c1ccccc1	i	i	i	i
C[C@H]1CCCCO[C@H](CN(C)C(=O)c2ccccc2)[C@@H](C)CN([C@@H](C)CO)C(=O)c2cc(NC(=O)Nc3ccc4c(c3)OCO4)ccc2O1	i	+	i	i
Cc1ccc(S(=O)(=O)NC(=O)CSc2nc3ccccc3s2)cc1	+	i	i	i
O=C1O[C@H](c2ccccc2)[C@H](c2ccccc2)N2[C@H]1[C@@H](C(=O)N1CCCCCCC1)[C@]1(C(=O)Nc3ccc(C#CC4(O)CCCCCC4)cc31)[C@H]2c1ccc(OCCO)cc1	+	+	+	i
COCCOC(=O)N1C(=O)[C@@]2(c3cc(C#CC4=CCCCC4)ccc31)[C@H](C(=O)N1CCN(c3ncccn3)CC1)[C@H]1C(=O)O[C@H](c3ccccc3)[C@H](c3ccccc3)N1[C@@H]2c1ccccc1OCCO	i	i	+	i
C[C@@H]1CCCCO[C@H](CN(C)C(=O)C2CCCCC2)[C@@H](C)CN([C@@H](C)CO)C(=O)c2cc(NC(=O)c3ccncc3)ccc2O1	i	i	+	i
C=CCOC(=O)C1=C[C@H](c2coc3ccccc3c2=O)C[C@H](OCc2ccc(CO)cc2)O1	+	i	i	i
COC(=O)CNS(=O)(=O)c1ccccc1[N+](=O)[O-]	i	i	i	i
C[C@@H]1CN([C@@H](C)CO)C(=O)c2cccc(NC(=O)Nc3ccc(C(F)(F)F)cc3)c2O[C@H]1CN(C)S(=O)(=O)c1cn(C)cn1	+	i	+	i
COC(=O)c1cc(OC)c(OC)cc1NC(=O)COc1ccc(OC)cc1	i	i	i	i
C[C@@H]1CN([C@@H](C)CO)C(=O)c2cc(NC(=O)Cc3ccccc3)ccc2O[C@@H](C)CCCCO[C@@H]1CN(C)C(=O)CCC(F)(F)F	i	i	i	i
COc1cc([N+](=O)[O-])ccc1NC(=O)COc1ccc2ccccc2c1	i	i	i	i
O=C(NCc1ccccc1)[C@@]1(Cc2ccccc2)N=C(c2ccc(OCCCO)cc2)O[C@H]1c1ccccc1	i	+	i	i
COCCOC(=O)N1C(=O)[C@@]2(c3ccccc31)[C@H](C(=O)N1CCN(c3ncccn3)CC1)[C@H]1C(=O)O[C@H](c3ccccc3)[C@H](c3ccccc3)N1[C@@H]2c1ccc(OCCO)cc1	i	i	i	i
CN(c1ccc(OCC(=O)O)cc1)S(=O)(=O)c1ccc(F)cc1	i	i	+	i
Cc1cccc(NC(=O)CC2OCCN(Cc3ccccc3)C2=O)c1 (centres undefined)	i	i	i	i
O=C1NC(=O)c2cc(Nc3ccc(F)cc3)c(Nc3ccc(F)cc3)cc21	i	+	i	i
COc1cc(O)c(C(=O)c2c(C)cc(O)cc2OC)c(O)c1	i	i	i	i
COC(=O)c1cc(C)sc1NC(=S)NC(C)c1cn(C)nc1C (centres undefined)	i	i	i	i
COC(=O)C(CC#Cc1ccc2c(c1)[C@]1(C(=O)N2)[C@H](C(=O)N2CCN(c3ncccn3)CC2)[C@H]2C(=O)O[C@H](c3ccccc3)[C@H](c3ccccc3)N2[C@@H]1c1ccc(OCCO)cc1)C(=O)OC	i	i	+	i
C[C@H]1CN([C@@H](C)CO)C(=O)c2cccc(NC(=O)NC3CCCCC3)c2O[C@@H]1CN(C)C(=O)Nc1ccc(C(F)(F)F)cc1	+	i	+	i
CC(C)(C)NS(=O)(=O)c1ccc(NC(=O)COc2ccc3ccccc3c2Br)cc1	i	i	i	i
CCOC(=O)C(C)Sc1nc2ccc(I)cc2c(=O)n1-c1ccccc1OC (centres undefined)	i	i	i	i
CC(C)NC(=O)Nc1ccc2c(c1)C(=O)N([C@@H](C)CO)C[C@@H](C)[C@@H](CN(C)S(=O)(=O)c1ccccc1)OCCCC[C@@H](C)O2	+	i	i	+
O=C(O)C1=C[C@H](c2ccc(C(F)(F)F)cc2)C[C@H](OCCCCO)O1	i	i	i	+
SMILES	Myc binder	mut p53 SMM	NFkB binder	STAT3 SMM
Oc1ccc([C@@H]2Oc3cc(O)cc(O)c3C[C@@H]2O)cc1	i	i	i	i
C[C@H]1CN([C@@H](C)CO)C(=O)c2cccc(NC(=O)NC3CCCCC3)c2O[C@@H]1CN(C)C(=O)Nc1ccc(F)cc1	i	i	i	i
COc1ccc(NC(=O)Cc2coc3c(C)c(C)ccc23)c(OC)c1	i	i	i	i
CCCOc1ccc(Oc2nc(NC(C)(C)C)nc(N3CCOCC3)n2)nn1	i	i	i	i
C[C@@H]1CN([C@@H](C)CO)C(=O)c2cc(NC(=O)NC3CCCCC3)ccc2O[C@H]1CN(C)C(=O)NC1CCCCC1	+	i	i	i
O=C1O[C@H](c2ccccc2)[C@H](c2ccccc2)N2[C@H]1[C@@H](C(=O)N1CCCCCCC1)[C@]1(C(=O)Nc3ccccc31)[C@H]2c1ccc(OCCO)cc1	+	+	+	i
C[C@H](CO)N1C[C@H](C)[C@H](CN(C)C(=O)C2CCCCC2)OCCCC[C@H](C)Oc2ccc(NS(=O)(=O)c3cccs3)cc2C1=O	i	i	i	+
C[C@@H]1CN([C@@H](C)CO)C(=O)c2cc(NS(C)(=O)=O)ccc2O[C@@H](C)CCCCO[C@@H]1CN(C)C(=O)CCC(F)(F)F	+	i	i	i
C=CCNC(=O)[C@H]1[C@@H]2C(=O)O[C@@H](c3ccccc3)[C@@H](c3ccccc3)N2[C@@H](c2ccccc2OCCO)[C@]12C(=O)Nc1ccc(C#Cc3ccc(OC)cc3)cc12	i	i	i	i
COc1cc(OC)c(OC)cc1CN1CCN(Cc2ccccn2)CC1	+	i	i	i
C[C@@H]1CN([C@H](C)CO)C(=O)c2cccc(NC(=O)Nc3ccc(C(F)(F)F)cc3)c2O[C@@H]1CN(C)S(C)(=O)=O	i	i	i	i
Cc1noc(C)c1S(=O)(=O)N(C)C[C@@H]1OCCCC[C@H](C)Oc2ccc(NC(=O)NC(C)C)cc2C(=O)N([C@H](C)CO)C[C@H]1C	+	i	+	i
COC(=O)c1c2oc(c1C(=O)OC)C(=O)N[C@H](Cc1ccccc1)Cn1cc(nn1)CNC(=O)[C@H](Cc1ccccc1)NC(=O)N[C@@H](CO)CC2	i	i	i	i
CCCCCCC/C=C/C(=O)CCc1ccc(O)c(OC)c1	i	i	i	i
COCC(C)NCc1ccc(OC)c(OC)c1OC (centres undefined)	+	i	i	i
C[C@H]1CCCCO[C@H](CN(C)C(=O)CCC(F)(F)F)[C@@H](C)CN([C@@H](C)CO)C(=O)c2cc(NC(=O)c3ccncc3)ccc2O1	i	i	i	i
CCc1c(C)sc(NC(=O)C2CC(c3cc(Cl)c(OC)cc3OC)=NO2)c1C#N (centres undefined)	i	i	i	i
